Screening results as filed in PubChem.
The full list was thinned out, with hits kept by preference.
TbREL1 inh: TbREL1 inhibition, primary screen | inhibition, % at 9.66 µM | TbREL1 RNA ligation, FRET fluorescence | 89,000 tested, 0.49% active;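 active = inhibition above the mean inhibition across all screened compounds plus 3 SD, cut at about 11% in these data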;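 also: 0% = plate median of test wells and 100% = NSC42067 control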
Target sequence (P86926 whole entry, looked up): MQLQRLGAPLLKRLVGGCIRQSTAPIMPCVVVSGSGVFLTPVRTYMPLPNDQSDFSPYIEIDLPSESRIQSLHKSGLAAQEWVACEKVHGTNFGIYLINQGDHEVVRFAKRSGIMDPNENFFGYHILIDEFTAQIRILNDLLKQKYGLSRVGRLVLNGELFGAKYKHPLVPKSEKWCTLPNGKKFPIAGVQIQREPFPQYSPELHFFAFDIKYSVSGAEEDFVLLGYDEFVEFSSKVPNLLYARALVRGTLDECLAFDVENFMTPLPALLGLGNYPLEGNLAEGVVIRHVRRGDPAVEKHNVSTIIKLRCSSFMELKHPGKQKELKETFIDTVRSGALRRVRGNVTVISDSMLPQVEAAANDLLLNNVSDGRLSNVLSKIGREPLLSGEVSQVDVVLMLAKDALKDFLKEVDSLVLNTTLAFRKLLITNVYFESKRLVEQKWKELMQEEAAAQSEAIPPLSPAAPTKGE
TbREL1 confirm: TbREL1 inhibition, confirmation. shares compounds with TbREL1 inh. TbREL1 RNA ligation, FRET fluorescence. inhibition, % at 9.66 µM. 390 tested, 37% active. AID 1117282;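 active = mean inhibition across replicates above a set limit taken from the earlier primary screen, cut at about 11% in these data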;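 also: 0% = REL1 with substrate and DMSO and 100% = REL1 plus control inhibitor NSC42067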
An asterisk follows results filed as active.

Screening Oc1ccc(CNc2ccccc2Br)c2cccnc12 returned TbREL1 inh 14* and TbREL1 confirm -1.
`O=c1[nH]c2ccc(NC(=S)Nc3ccc(F)cc3)cc2[nH]1` gave TbREL1 inh 2.
For O=C(C1CCN(c2ncnc3c2sc2cccc(F)c23)CC1)N1CCN(Cc2ccccc2)CC1 the results were TbREL1 inh -2.
For CN1CCCCC(NC(=O)c2ccc(C#N)cc2)C1=O (stereo not drawn) the results were TbREL1 inh 1.
For Cc1ccc(NC(=O)Cc2cccc(OC(F)F)c2)c(S(=O)(=O)N2CCOCC2)c1 the results were TbREL1 inh -3.
Screening O=C(NCCc1ccccc1F)c1cc2ccccn2n1 returned TbREL1 inh 1.
Screening S=C(Nc1ccc(Cl)c(Cl)c1)Nc1nnc(-c2ccncc2)s1 returned TbREL1 inh 1.
Screening C#CCOCCOCCOCCNc1nc(N2CCN(C(=O)[C@H](CCCCN)n3cc([C@@H](N)CC(C)C)nn3)CC2)nc(N2CCN(C(=O)[C@H](Cc3cc4ccccc4[nH]3)n3cc([C@@H](N)CC(C)C)nn3)CC2)n1 returned TbREL1 inh 20* and TbREL1 confirm 13*.
Screening Cc1ccc(S(=O)(=O)N2CCC(C(=O)NCc3cccs3)CC2)cc1 returned TbREL1 inh -1.
Screening COC(=O)C1=C(C)N(c2ccccc2)C(=S)NC1c1ccccc1C(F)(F)F (stereo not drawn) returned TbREL1 inh -5.
O=C(O)c1ccc([N+](=O)[O-])cc1 was read as TbREL1 inh 2.
Screening O=C(O)c1cc(N/N=C/c2ccc(-c3ccc(F)cc3)o2)ccc1Cl returned TbREL1 inh -5.
COc1ccc(S(=O)(=O)N2CCN(CC(O)CN3CCOCC3)CC2)cc1 (stereo not drawn) was read as TbREL1 inh 3.
For CC(C)C[C@H]1CN=C(Nc2ccccc2)N1CCC1CCCC1 the results were TbREL1 inh 11.
`CCCCCn1c(=N)n(CC(O)COc2ccccc2OC)c2ccccc21` (stereo not drawn) gave TbREL1 inh 11* and TbREL1 confirm 10.
Screening Cc1nc(S/C(=C\c2ccc(OCc3ccccc3Cl)cc2)C(=O)O)n[nH]1 returned TbREL1 inh 0.
For CN(C)/C=C1/C(=O)N(c2ccc([N+](=O)[O-])cc2)N=C1c1ccccc1 the results were TbREL1 inh -1.
For O=C(NCc1ccco1)C1CCCN(c2ncccn2)C1 (stereo not drawn) the results were TbREL1 inh 1.
Screening C/C(=N\Nc1cc(N2CCOCC2)nc(C)n1)c1cccc([N+](=O)[O-])c1 returned TbREL1 inh 12* and TbREL1 confirm 2.
`CC(=NN1CCN(c2ccccn2)CC1)c1ccccc1O` gave TbREL1 inh -3.
`CCn1c2ccccc2c2cc(C=Nn3c(-c4ccccc4C)n[nH]c3=S)ccc21` gave TbREL1 inh -6.
`C#CCNC(=O)C[C@@H]1C(=O)N2CCCC3=C2[C@@]1(C(=O)OCC)CCC3` gave TbREL1 inh 5.
`Cc1ccc(S(=O)(=O)N2c3ccc(F)cc3C[C@H]2CSc2ccccc2)cc1` gave TbREL1 inh 1.
COc1ccc(CNC2CCC23CCC(C)CC3)cc1 (stereo not drawn) was read as TbREL1 inh 1.
`Cc1nc(S/C(=C\c2ccc(-c3ccc(C(=O)O)c(Cl)c3)o2)C(=O)O)n[nH]1` gave TbREL1 inh 58* and TbREL1 confirm 23*.
Screening COC(=O)C1=C(C)N(CCCC(=O)O)C(=O)NC1c1ccc(C(F)(F)F)cc1 (stereo not drawn) returned TbREL1 inh 1.
CSc1nnc(SCC(=O)N(C)c2c(N)n(Cc3ccccc3)c(=O)[nH]c2=O)s1 was read as TbREL1 inh 7.
Screening CCN=C1NC(c2ccccc2C(F)(F)F)C(C(=O)OC)=C(C)N1Cc1ccc(C(F)(F)F)cc1 (stereo not drawn) returned TbREL1 inh 12* and TbREL1 confirm 17*.
`COC(=O)[C@]12CCCCC=C1N(Cc1ccc(OC)cc1)C(=O)[C@@H]2CC(=O)NCCc1ccccc1OC` gave TbREL1 inh -5.
`COC(=O)[C@]12C[C@H](CC(=O)NCc3cccc(C(F)(F)F)c3)C(=O)N(CCc3ccc(OC)c(OC)c3)C1=C[C@H](C1CCCC1)O[C@@H]2C` gave TbREL1 inh -1.
Screening O=C(c1ccco1)N1CCN=C1SCc1cccc(F)c1 returned TbREL1 inh 1.
COc1cc(C(=O)NNC(=O)c2ccc(NC(C)=O)cc2)cc(OC)c1OC was read as TbREL1 inh 1.
Screening CC(C)(C)S(=O)(=O)N1Cc2cc(CO)ccc2[C@H]1CCO returned TbREL1 inh 0.
CN(C)c1ncc(C2=C(Cl)C(=O)C(N3CCCC3)=C(Cl)C2=O)s1 was read as TbREL1 inh 69*.
`COC(=O)C1CCCN(C(=O)C(Cc2ccc3c(c2)OCO3)NC(C)=O)C1` (stereo not drawn) gave TbREL1 inh 0.
Screening O=C(O)c1ccnc(C(=O)O)c1 returned TbREL1 inh 13* and TbREL1 confirm 16*.
For COc1cccc(NC(=O)CSCC(=O)Nc2ccccc2)c1 the results were TbREL1 inh -1.
